Data on 23 compounds can be found in PubChem BioAssay AID488913 (National Center for Advancing Translational Sciences (NCATS), 2010).

Records with an inconclusive call do not appear. Values without a mark were called inactive. Calls of active or inactive are those of the source. Calls follow the shape of the dose curve; as a rule, active = well fitted inhibition curve with a large enough effect; inconclusive = small, poorly fitted or top-dose-only effect, or effect the other way; inactive = no such curve, though single readings can be large or run the other way.

The test in a line: Confirmation Concentration-Response Assay for lipid storage modulators: for probe SAR. Particulars: Drosophila S3 cells, BODIPY lipid droplet fluorescence, 18-24 h; series mostly up to 46.1 µM; activity change, negative = lipid storage inhibition: at the top concentration. In a few lines: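 Laser-scanning cytometry read BODIPY 493/503 lipid-droplet intensity and its ratio to CellTracker Red cell signal. Beforehand, 5,000 cells/well were exposed 18–24 h at 24 °C to test compound with oleic acid (1 µL, 400 µM). 20 µM Triacsin C defined full inhibition.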
Consider `CCOc1ccc(CCNC(=O)c2cc3sccc3n2CC=C(C)C)cc1OCC`, for which the Potency is 79.1 nM (active).

On to `O=C(Cc1cccs1)Nc1nc(-c2ccc3c(c2)CCC3)cs1`, for which the “activity change, negative = lipid storage inhibition” value is -3.86%.

On to `COc1ccc(-c2csc(NC(=O)Cc3cccs3)n2)cc1`, for which the Potency was 25000 nM (active).

Take `CCOc1ccc(CCNC(=O)c2cccs2)cc1OCC`: the “activity change, negative = lipid storage inhibition” value was 37.6%.

Turning to `O=C(NC1CCCc2c1cnn2-c1ccc(F)cc1F)c1ccccc1` (stereo not drawn), the Potency is 56 nM (active).

`O=C(CSc1nnc(NCc2ccccc2)s1)Nc1nc(-c2cccc(Br)c2)cs1`: the Potency was 1250 nM (active).

With `O=C(N[C@H]1CCCc2c1cnn2-c1ccc(F)cc1F)c1ccccn1`, the Potency is 7910 nM (active).

With `O=C(NC1CCCc2c1cnn2-c1ccc(F)cc1F)c1cccc(Cn2cccn2)c1` (stereo not drawn), the Potency was 125 nM (active).

For the compound `CCOc1ccc(CCNC(=O)c2cc3sccc3n2CCc2ccccc2)cc1OCC`, the Potency was 28.1 nM (active).

As to `CCOc1ccc(CCNC(=O)Cc2ccccc2)cc1OCC`, the “activity change, negative = lipid storage inhibition” value is 0%.

In the case of `O=C(NC1CCCc2c1cnn2-c1ccc(F)cc1F)C1CCCCC1` (stereo not drawn), the Potency was 4990 nM (active).

On to `O=C(NC1CCCc2c1cnn2-c1ccc(F)cc1F)c1ccc2cc[nH]c2c1` (stereo not drawn), for which the Potency is 7710 nM (active).

For `CCOc1ccc(CCNC(=O)c2cc3sccc3n2C(C)C)cc1OCC`, the Potency is 99.6 nM (active).

Consider `Cn1c(=O)n(-c2ccc(C(C)(C)C#N)cc2)c2c3cc(-c4cnc5ccccc5c4)ccc3ncc21`, for which the Potency was 1120 nM (active).

On to `O=C(O)CCc1ccc(NCc2cccc(Oc3ccccc3)c2)cc1`, for which the “activity change, negative = lipid storage inhibition” value is 24.2%.

For `Cc1ccc(-n2ncc3c2CCCC3NC(=O)c2c(F)cccc2F)cc1C` (stereo not drawn), the Potency is 158 nM (active).

With `CCOC(=O)C1CCN(C(=O)C2(NC(=O)Nc3ccccc3Cl)CCC2)CC1`, the Potency is 2810 nM (active).

Regarding `CCOC(=O)C1CCN(C(=O)C(C)(C)NC(=O)Nc2ccccc2Cl)CC1`, the Potency was 628 nM (active).

For the compound `O=C(NC1CCCc2c1cnn2-c1ccc(F)cc1F)c1cccc(=O)[nH]1` (stereo not drawn), the Potency is 7910 nM (active).

As for `O=C(NC1CCCc2c1cnn2-c1ccc(F)cc1F)c1cnccn1` (stereo not drawn), the Potency was 250 nM (active).

`O=C(NC1CCCc2c1cnn2-c1ccc(F)cc1F)c1ccc[n+]([O-])c1` (stereo not drawn): the “activity change, negative = lipid storage inhibition” value was -0.966%.

For the compound `CCOC(=O)C1CCN(C(=O)C2(NC(=O)Nc3ccc(F)cc3F)CCCCC2)CC1`, the Potency was 888 nM (active).

As to `CCn1c(C(=O)NCCc2ccc(OC)cc2)cc2sccc21`, the “activity change, negative = lipid storage inhibition” value is 108%.
